Compound activity (PubChem)
This is a sample that favours compounds with a hit; in the whole collection about 2.4% have one here.
EP2 modulator – EP2 receptor modulators, cAMP readout, primary screen, cell-based, HTRF cAMP, PGE2 stimulation. AID 940, 2007. Prostaglandin E2 receptor EP2 subtype (Homo sapiens), P43116. EP2-expressing cells, cAMP HTRF FRET, PGE2 co-stimulation. induction, % at 25 µM. 260,000 tested, 0.83% active;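 active = compounds whose cAMP rise, as percent of the full-agonist control response, exceeds 60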;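 note: rat C6 glioma line stably carrying human EP2 under a CMV promoter; the protocol text gives 20 µM as final concentration; 100% = response of wells given 1 µM PGE2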
S1P3 antag – S1P3 receptor antagonists, primary screen, cell-based. inhibition, % at 4.98 µM. Sphingosine 1-phosphate receptor 3 (Homo sapiens), Q99500. CHO S1P3 NFAT-BLA reporter, FRET fluorescence, antagonist mode. 170,000 tested, 0.27% active;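 active = inhibition above the plate cutoff, the mean inhibition of test wells on that plate plus 3 SD, cut at about 28% in these data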;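 note: cells challenged with S1P at its EC80 of 0.8 µM; blue over green emission ratio from cleaved BLA substrate after 4 h stimulation; 0% = S1P-stimulated wells and 100% = unstimulated DMSO-only wells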
Target sequence (Q99500 whole entry, looked up): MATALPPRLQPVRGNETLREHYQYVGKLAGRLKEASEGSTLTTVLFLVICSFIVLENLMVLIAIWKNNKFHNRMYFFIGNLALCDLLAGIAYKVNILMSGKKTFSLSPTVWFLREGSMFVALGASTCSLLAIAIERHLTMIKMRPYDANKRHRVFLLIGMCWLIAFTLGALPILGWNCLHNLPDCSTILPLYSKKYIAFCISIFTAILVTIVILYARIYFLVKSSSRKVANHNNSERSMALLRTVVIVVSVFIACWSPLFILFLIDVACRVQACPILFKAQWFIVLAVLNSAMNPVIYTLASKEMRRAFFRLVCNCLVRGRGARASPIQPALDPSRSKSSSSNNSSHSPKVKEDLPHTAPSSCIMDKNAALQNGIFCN
PGE2 EP2 inh – human EP2 receptor antagonists, primary screen, TR-FRET cAMP, C6 glioma cells | Prostaglandin E2 receptor EP2 subtype (Homo sapiens), P43116 | C6 glioma cells expressing human EP2; cells stimulated with saturating PGE2 | inhibition, % at 25 µM | 260,000 tested, 0.52% active | AID 1422, 2008;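 active = percent inhibition above 40 after rounding to a whole number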;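 note: rat C6 glioma host cells with rolipram phosphodiesterase inhibitor present; the protocol text gives 20 µM as final concentration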
S1P4 agonist – S1P4 receptor agonists, primary screen, cell-based; Sphingosine 1-phosphate receptor 4 (Homo sapiens), O95977; S1P4-expressing cell line, agonist reporter assay; activation, % at 4.98 µM; 220,000 tested, 0.35% active; AID 1509, 2009; in the data active = activation above about 11%;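 note: 0% = DMSO vehicle and 100% = reference agonist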
S1P4 antag – S1P4 receptor antagonists, primary screen, cell-based; S1P4-expressing cells, antagonist mode, reporter read-out; inhibition, % at 4.98 µM; 220,000 tested, 0.26% active; in the data active = inhibition above about 29%;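 note: 0% = wells stimulated with agonist and 100% = vehicle wells without agonist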
INS promoter inh – inhibitors of insulin promoter-driven GFP, primary screen, imaging, TRM-6 cells (human fetal islet line), eGFP reporter, cell count. reporter expression induced with tamoxifen. inhibition, % at 2 µM. 130,000 tested, 0.9% active;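 active = inhibition above the mean plus 3 SD, with well images judged a real hit on visual review, cut at about 60% in these data, passing the limit was not always enough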
The depositor's hits bear a star.

`CCN(CC)c1ccc(/C=N/Nc2nc(C)cc(=O)[nH]2)c(O)c1` gave EP2 modulator -56, S1P3 antag 3, PGE2 EP2 inh 21, S1P4 agonist 4, S1P4 antag 7 and INS promoter inh 85*.
`Cc1ccc(/C=C2\SC(=S)N(CCC(=O)NNS(=O)(=O)c3ccccc3)C2=O)cc1` gave EP2 modulator 65*, S1P3 antag 24, PGE2 EP2 inh 9, S1P4 agonist 0 and S1P4 antag 9.
`O=C(CSc1nc(-c2cccs2)cc(C(F)(F)F)n1)Nc1ccc(Br)cc1F` gave EP2 modulator -70 and PGE2 EP2 inh 11.
Cc1cccc(Nc2nc(N)c([N+](=O)[O-])c(NCc3ccccc3)n2)c1 was read as EP2 modulator 76*, S1P3 antag 7, PGE2 EP2 inh 11, S1P4 agonist 0 and S1P4 antag -4.
Screening C=CCNc1cnn(CC(C)=O)c(=O)c1Br returned EP2 modulator 30, PGE2 EP2 inh 23, S1P4 agonist 1, S1P4 antag -1 and INS promoter inh -6.
`Cn1cnc([N+](=O)[O-])c1Sc1nc(N)nc2c1ncn2[C@@H]1C[C@H](O)[C@@H](CO)O1` gave EP2 modulator 13 and PGE2 EP2 inh 48*.
Cc1sc2nc(C(C)C)n3c(SCC(=O)Nc4ccccc4)nnc3c2c1C was read as EP2 modulator 27 and PGE2 EP2 inh 14.
`Cc1cc(=O)oc2cc(OCC(=O)OCC(=O)Nc3ccccc3C(C)C)ccc12` gave EP2 modulator 25, S1P3 antag -10, PGE2 EP2 inh 13, S1P4 agonist -1, S1P4 antag 3 and INS promoter inh 60*.
Screening Cc1ccc(S(=O)(=O)ON=C2CCN(S(=O)(=O)c3ccccc3)CC2)cc1 returned EP2 modulator -20, PGE2 EP2 inh 11, S1P4 agonist -1, S1P4 antag -12 and INS promoter inh 29.
Brc1ccc(N=C/C=C/C=C/Nc2ccc(Br)cc2)cc1 was read as EP2 modulator 6, PGE2 EP2 inh 6, S1P4 agonist 0, S1P4 antag -7 and INS promoter inh 79*.
Screening c1ccc(CSc2nc3ccccc3[nH]2)cc1 returned EP2 modulator -7, S1P3 antag 6, PGE2 EP2 inh 2, S1P4 agonist 0 and S1P4 antag 6.
For O=C(Nc1ccc2oc(=O)ccc2c1)c1ccccc1F the results were EP2 modulator -41 and PGE2 EP2 inh 7.
CC(NC(=O)c1ccc(F)cc1)c1ccccc1 (stereo unspecified) was read as EP2 modulator 13, PGE2 EP2 inh 7, S1P4 agonist -2, S1P4 antag -30 and INS promoter inh 43.
`CCCn1c(C)nc2c(c1=O)c1nc3ccccc3nc1n2CCc1ccccc1` gave S1P3 antag -45, S1P4 agonist -2, S1P4 antag 0 and INS promoter inh -3.
Screening Nc1ccccc1Sc1ccccc1[N+](=O)[O-] returned EP2 modulator 61*, S1P3 antag -6, PGE2 EP2 inh 11, S1P4 agonist 3, S1P4 antag -1 and INS promoter inh 15.
For COc1cc(/C=C2\SC(=S)N(NS(=O)(=O)c3ccc(C)cc3)C2=O)ccc1O the results were EP2 modulator -51, S1P3 antag 2, PGE2 EP2 inh 41*, S1P4 agonist -1 and S1P4 antag -19.
Screening COc1nccnc1NS(=O)(=O)c1ccc(NC(=S)NC(=O)/C=C/c2ccc(C)cc2)cc1 returned EP2 modulator -104 and PGE2 EP2 inh 72*.
Screening COc1ccc(NCc2nnc(SCC(N)=O)n2-c2cccc(Cl)c2)cc1 returned EP2 modulator 8 and PGE2 EP2 inh 8.
For CCCC(c1nnnn1Cc1ccco1)N(Cc1cc2cc(C)ccc2[nH]c1=O)C1CCCC1 (stereo unspecified) the results were EP2 modulator 68* and PGE2 EP2 inh 12.
`CN(C)CCCN1c2ccccc2Sc2ccc3ccccc3c21` gave EP2 modulator -17 and PGE2 EP2 inh 12.
Screening COc1ccc(-c2cn[nH]c2N)cc1 returned EP2 modulator 11, PGE2 EP2 inh 1, S1P4 agonist 2, S1P4 antag 5 and INS promoter inh -21.
Screening Cc1ccc(F)cc1NC(=O)c1nc2ncccn2n1 returned EP2 modulator -6 and PGE2 EP2 inh 6.
CC(=O)NC(=S)Nc1ccc(NC(=O)COc2ccc(Cl)cc2)cc1 was read as EP2 modulator -44, PGE2 EP2 inh 10, S1P4 agonist 3, S1P4 antag -18 and INS promoter inh -42.
`CC(C)(C)c1ccc(CN2CCN([C@H](c3ccccc3)c3ccc(Cl)cc3)CC2)cc1` gave EP2 modulator 15 and PGE2 EP2 inh 45*.
CCC(c1nc2ccccc2c(=O)n1CCN1CCOCC1)N1C(=O)c2ccccc2C1=O (stereo unspecified) was read as EP2 modulator 24, PGE2 EP2 inh 4, S1P4 agonist 3, S1P4 antag -3 and INS promoter inh 66*.
Cc1ccc2occ(CN(CCCn3ccnc3)Cc3ccccc3Cl)c(=O)c2c1 was read as EP2 modulator -40 and PGE2 EP2 inh 12.
`Cc1cc2cc(CN(CCO)C(=S)NCC3CCCO3)c(=O)[nH]c2cc1C` (stereo unspecified) gave EP2 modulator -11 and PGE2 EP2 inh 13.
Screening CC1CCCCC1NC(=O)Cn1nc2c3ccccc3nc(C3CC3)n2c1=O (stereo unspecified) returned EP2 modulator -14.
CC1CC(C)CN(C(=O)C(Cc2ccccc2)n2cccc2)C1 (stereo unspecified) was read as EP2 modulator 62*, S1P3 antag -1, PGE2 EP2 inh 8, S1P4 agonist 1 and S1P4 antag 1.
For COc1ccc(N/C=C(\C#N)c2nc3ccccc3n2C)c(OC)c1 the results were EP2 modulator 63*, PGE2 EP2 inh 6, S1P4 agonist 2, S1P4 antag -14 and INS promoter inh -138.
Screening CC(C)N(C(=O)Cn1nc(-c2cccs2)n(-c2ccncc2)c1=O)C(C)C returned EP2 modulator -16.
